High-throughput results deposited in PubChem BioAssay by Columbia University Molecular Screening Center.
VCAM1 TNFa inh: reduces TNF alpha induced VCAM1 expression in HUVEC; AID 802; HUVEC TNFa-induced VCAM-1 immunofluorescence, high-content imaging; 95,000 tested, 0.48% active; inhibition, % at 2 µM;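 active = inhibition above the batch mean plus 3 SD, with images confirmed as a hit by eye, cut at about 37% in these data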;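 note: 0% = TNF-stimulated DMSO wells and 100% = unstimulated control wells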
E-sel TNF inh: TNF alpha driven E-selectin expression inhibition | HUVEC TNFa-induced E-selectin immunofluorescence, high content | AID 1246 | 120,000 tested, 0.71% active | inhibition, % at 2 µM;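 active = inhibition above the batch mean plus 3 SD, and confirmed as a hit on visual image review, cut at about 43% in these data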;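 note: 0% = TNF-stimulated DMSO wells and 100% = unstimulated control wells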
TNFa cytotox: HUVEC cytotoxicity counter-screen, TNF alpha stimulated | HUVEC TNFalpha-stimulated, Hoechst cell count, imaging | cell count reduction, % at 2 µM | 93,000 tested, 0.17% active | AID 848;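 active = cell count reduction exceeding the screen mean by over 5 SD, scaled to untreated wells per plate, cut at about 78% in these data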;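 note: cells counted after 24 h of TNF alpha exposure following the 1 h pretreatment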
cytoskel mod: modifiers of cytoskeleton assembly; 91,000 tested, 0.18% active; inhibition, % at 2 µM; HUVEC TNFa F-actin phalloidin imaging, high content;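 active = inhibition above the batch mean plus 3 SD and confirmed as a hit by visual image inspection, cut at about 30% in these data, passing the limit was not always enough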
Numbers without * were called inactive; x = no result shown. Shown are actives, neighbours in structure and some others; about 1% of the full set was active somewhere.

SMILES	VCAM1 TNFa inh	E-sel TNF inh	TNFa cytotox	cytoskel mod
O=c1ccc2ccc(OCc3nnc(-c4ccccc4Br)o3)cc2o1	-8	73*	-4	19
COc1ccccc1NS(=O)(=O)c1ccc(NC(C)=O)cc1	-7	17	3	-12
O=C(CS(=O)(=O)c1ccccc1)N1CCCCCC1	5	4	-12	10
CCNc1nc(CC)nc2c1oc1ccccc12	x	-33	x	x
CCCCCC(=O)Nc1ccc(N2CCN(CC)CC2)c(Cl)c1	x	-57	x	x
O=C(NCc1ccco1)c1cnn2c1NC(c1ccccc1)CC2C(F)(F)F (configuration not stated)	-22	x	-8	-18
COc1ccc(CCNC(=O)CSc2ccsc2[N+](=O)[O-])c(OC)c1	x	7	x	x
O=C(CSc1nc2ccccc2[nH]1)N1CCN(S(=O)(=O)c2ccc(Cl)cc2)CC1	-8	68*	15	-26
COc1ccccc1C(=O)NCCN1CCN(C(=O)c2ccccc2OC)CC1	13	100*	41	18
COc1ccc(CN(C(=S)Nc2ccccc2)C2CC(=O)N(c3ccc(Cl)cc3)C2=O)cc1 (configuration not stated)	8	-3	-11	0
CCc1ccc(CN(C)C(=O)c2cc(COc3c(F)cccc3F)on2)cc1	x	83*	x	x
CC(=O)c1c(C(C)=O)c(C)n(NC(=O)c2cccnc2)c1C	12	x	-27	-3
C=C(C)c1cccc(C(C)(C)NC(=O)N2CCCCC2CC)c1 (configuration not stated)	-28	57*	2	2
COc1ccc(CCNC(=O)C(=O)NCc2ccc(C)cc2)cc1OC	6	50*	-5	-7
C#CCN1C(=O)C(O)(CC(=O)c2cccc(OC)c2)c2ccccc21 (configuration not stated)	11	85*	-13	-18
C1=C(c2ccc(-c3ccccc3)cc2)Nc2ncnn2C1c1ccco1 (configuration not stated)	-2	65*	1	2
CCN1CCCC1CNC(=O)C(=O)NC1CC1 (configuration not stated)	x	-5	x	x
CCCc1nc(SCC(=O)NNC(=O)C2CCCCC2)c2ccccc2n1	-41	-12	x	-12
CCn1nnnc1-c1ccc(OC)c(S(=O)(=O)Nc2ccc(C)c(C)c2)c1	8	13	5	-1
